# Most compounds without a hit are left out; they make up all but 1.2% or so of the library.
# RGS4-Gao reg – modulators of RGS4 binding to Galphao, primary screen, biochemical, multiplexed bead flow cytometry | actives lie on both sides | binding response (% of control), % at 10 µM | 220,000 tested, 0.33% active | AID 1415, 2008; in the data active means binding response below about 49% or above about 150%; inactive means in between;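 further: fluorescent Galphao activated with aluminum fluoride binding bead-coupled RGS4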
# Target sequence (P09471 whole entry, looked up): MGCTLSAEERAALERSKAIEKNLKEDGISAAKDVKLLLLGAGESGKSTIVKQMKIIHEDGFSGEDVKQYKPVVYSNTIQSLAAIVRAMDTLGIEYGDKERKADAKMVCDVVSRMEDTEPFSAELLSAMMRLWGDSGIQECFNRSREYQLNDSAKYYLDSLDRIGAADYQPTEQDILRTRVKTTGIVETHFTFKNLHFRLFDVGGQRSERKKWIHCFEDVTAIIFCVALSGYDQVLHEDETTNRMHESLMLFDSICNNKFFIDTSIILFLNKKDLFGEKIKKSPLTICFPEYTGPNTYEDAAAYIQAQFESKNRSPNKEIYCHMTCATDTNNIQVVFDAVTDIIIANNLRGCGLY
# RGS8-Gao – RGS8-Galphao binding modulators, primary screen, biochemical, multiplexed bead flow cytometry; Guanine nucleotide-binding protein G(o) subunit alpha (Homo sapiens), P09471; actives lie on both sides; response (percent of control binding), % at 10 µM; 220,000 tested, 0.34% active; AID 1423, 2008; in the data active means response below about 60% or above about 140%; inactive means in between;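 further: Galphao activated as the GDP aluminium fluoride complex binding bead-coupled RGS8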
# RGS16-Gao – modulators of RGS16 binding to Galphao, primary screen, biochemical, human proteins, multiplexed bead flow cytometry. Regulator of G-protein signaling 16 (Homo sapiens) + Guanine nucleotide-binding protein …. bead-based flow cytometry RGS16-Galphao binding, fluorescence; actives lie on both sides. binding response (% of control), % at 10 µM. 220,000 tested, 0.38% active; call rule not given here;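 further: Galphao activated by GDP with aluminum fluoride before binding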
# Target sequence (O15492 whole entry, looked up): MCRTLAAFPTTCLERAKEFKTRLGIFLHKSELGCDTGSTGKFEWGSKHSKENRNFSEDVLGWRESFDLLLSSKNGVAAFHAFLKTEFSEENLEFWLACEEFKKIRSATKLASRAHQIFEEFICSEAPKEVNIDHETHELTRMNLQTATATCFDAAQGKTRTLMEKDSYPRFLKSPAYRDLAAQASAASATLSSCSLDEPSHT
# Target sequence (P09471 whole entry, looked up): as the sequence (P09471 whole entry, looked up) above
# RGS7-Gao reg – RGS7-Galphao binding modulators, primary screen, biochemical, multiplexed bead flow cytometry; Guanine nucleotide-binding protein G(o) subunit alpha (Homo sapiens), P09471; actives lie on both sides; binding response (% of control), % at 10 µM; 220,000 tested, 0.35% active; AID 1439, 2008; in the data active means binding response below about 49% or above about 150%; inconclusive means no clear call, values can overlap the other calls; inactive means in between;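 further: fluorescent Galphao held in activated GDP-AlF4 state binding bead-coupled RGS7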
# Avidin fluor – green autofluorescence of compounds with avidin beads – biophysical, 488/530 nm, flow cytometry, artefact control, profiling panel; compound fluorescence 488/530 nm; stronger effect = higher value; 220,000 tested, 0.38% active; fluorescence (KMESF) at 10 µM; in the data active means fluorescence above about 47
# GSH bead fluor – compound fluorescence on glutathione beads, profiling panel, artefact control, biophysical, 488/530 nm, flow cytometry; GSH beads flow cytometry, compound fluorescence 488/530 nm; stronger effect = higher value; fluorescence (KMESF) at 10 µM; AID 1776, 2009; 190,000 tested, 0.25% active; in the data active means fluorescence above about 89;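 further: glutathione beads carrying GST-tagged Bcl family fusion proteins plus one bare bead set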
# A number is an active result; 0 = inactive; ? = inconclusive; - = no result given; [ ] = another dose, or the depositor's remark.
SMILES,RGS4-Gao reg,RGS8-Gao,RGS16-Gao,RGS7-Gao reg,Avidin fluor,GSH bead fluor
O=C(CN1C(=O)c2ccccc2S1(=O)=O)NCCC1=CCCCC1,0,0,0,0,0,117
CS(=O)(=O)N1CCN(c2cnn(-c3ccccc3)c(=O)c2Cl)CC1,0,0,0,0,90,0
COc1ccc(C2C(C(=O)NC(C)C)c3ccccc3C(=O)N2C)cc1OC (stereo unspecified),0,0,0,0,54,0
COc1ccc(CCNC(=O)c2cc(-c3cc(C)c(C)cc3O)n[nH]2)cc1OC,0,0,0,0,90,0
CC1(C)CC(OC(=O)c2ccccc2)CC(C)(C)N1,0,0,0,0,0,0
Fc1ccc(N2CCN(c3ccc4c(C(F)(F)F)cc(C(F)(F)F)nc4n3)CC2)cc1,0,0,0,0,92,0
CC(C)NC(=O)CCCc1c[nH]c2ccccc12,0,0,0,0,58,0
CCOc1ccc(NC(=S)Nc2ccc(OC(F)(F)F)cc2)cc1,0,0,0,0,0,146
CC(O)c1cccc(NC(=O)CCC(=O)O)c1 (stereo unspecified),0,0,0,0,0,261
CCOc1ccccc1CN1CCN(Cc2ccon2)CC1CCO (stereo unspecified),0,0,0,?,0,-
CN(Cc1cc(=O)[nH]c2ccccc12)C(=O)c1ccccc1,0,0,0,0,0,271
OCCC1CN(Cc2cn[nH]c2C2CCCCC2)CCN1C1CCCCC1 (stereo unspecified),0,0,0,0,0,0
O=C(CCCOc1ccc(Cl)cc1Cl)N1CCCc2ccccc21,0,0,0,0,0,250
O=c1[nH]c(CSc2nnc3ccccn23)nc2cc(C(F)(F)F)ccc12,0,0,0,0,0,0
COc1ccc2c(C)cc(SCC(=O)N(C)C3CCS(=O)(=O)C3)nc2c1 (stereo unspecified),0,0,0,?,0,0
COc1ccc(C(=S)N2CCC(C(N)=O)CC2)cc1Br,0,0,0,?,0,0
O=C(CCSCc1cccc(Cl)c1)NC1CCCC1,0,0,0,0,0,0
Cc1nc(NCCN2CCOCC2)c2nnn(Cc3ccccc3Cl)c2n1,0,0,0,0,0,0
N=c1c(C(=O)NCc2ccc(F)cc2)cc2c(=O)n3ccccc3nc2n1CC1CCCO1 (stereo unspecified),0,0,0,0,90,0
CC[C@H](CO)NCCN[C@H](CC)CO,0,0,0,0,0,0
Cc1ccc(C(=O)COC(=O)c2ccc3c(c2)C(=O)N(c2cccc4ncccc24)C3=O)cc1,161.8[activator],0,0,0,0,0
COc1ccccc1CN1CCNC(=O)C1CC(=O)N(C)Cc1ccon1 (stereo unspecified),0,0,0,0,0,0
CC1(C)CC2CC(C)(CN2Cc2c(O)ccc3ccccc23)C1 (stereo unspecified),0,0,0,0,0,0
COc1ccc(N2CCN(C(=O)COc3ccc4ccccc4c3)CC2)cc1,0,0,0,0,53,0
O=C(Cc1cccs1)N1CCN=C1SCc1cccc(F)c1,0,0,0,?,0,-
SMILES,RGS4-Gao reg,RGS8-Gao,RGS16-Gao,RGS7-Gao reg,Avidin fluor,GSH bead fluor
CC(C)Nc1nc(NC(N)=S)nc(NC(C)C)n1,0,0,0,0,0,0
Cc1cc(=O)oc2cc(OCc3nnc(-c4ccccc4Br)o3)ccc12,0,0,0,0,49,0
O=C(CCc1nc2ccccc2c(=O)[nH]1)NC1CCN(Cc2ccccc2)CC1,0,0,0,0,0,256
COc1ccc(-n2c(SCC(=O)N/N=C/c3ccccc3OCC(=O)O)nc3ccccc3c2=O)cc1,0,0,0,?,0,-
COc1ccc(/C(N)=N/OC(=O)CCCN2C(=O)c3ccccc3C2=O)cc1OC,0,0,0,0,0,0
O=C(COc1ccccc1Br)N1CCN(c2ccccc2)CC1,0,0,0,0,0,0
Cn1c(SCC(=O)Nc2cccc(F)c2)nc2c([nH]c3ccccc32)c1=O,0,0,0,0,0,0
O=S(=O)(c1ccc(Br)s1)N1CCc2ccccc2C1,0,0,0,0,48,0
CC(=O)c1ccc(NS(=O)(=O)c2ccc(N)cc2)cc1,0,0,0,0,0,0
O=C(Oc1cccnc1)c1cccc(Cl)c1,0,0,0,0,0,267
O=C(c1ccc(CN2CCOCC2)cc1)N1CCC(Cc2ccccc2)CC1,0,0,0,0,91,0
O=C(CN1C(=O)c2ccccc2C1=O)OCC(=O)N1CCc2ccccc2C1,0,0,0,0,0,268
Cc1ccccc1-n1cnnc1SCC(=O)N1CCN(c2ccccc2)CC1,0,0,0,0,50,0
CC(Oc1ccc(Cl)cc1Cl)c1nc(-c2ccc(NC(=O)c3ccncc3)cc2)no1 (stereo unspecified),0,0,0,0,0,97
CCCCn1c(SCC(=O)c2cc(OC)ccc2OC)nc2cc(S(N)(=O)=O)ccc21,0,0,0,0,0,260
O=C(COc1ccc(-c2nnco2)cc1)NC1CCCc2ccccc21 (stereo unspecified),0,0,0,0,0,233
CN1CCC(N(C)C(=S)NC(=O)c2cc(-c3cccc(Br)c3)nc3ccccc23)CC1,0,0,0,0,0,0
COC(=O)COc1cc(C)cc2oc(=O)c(CC(=O)OC)c(C)c12,0,0,0,0,60,0
FC(F)(F)c1ccc(Oc2ccc3ccccc3c2Br)nc1,0,0,0,0,0,0
Cn1c(=S)n(C)c2ccccc21,0,0,0,0,84,0
COc1ccc(/C=N/Nc2nc(Nc3ccccc3)nc(N3CCCC3)n2)cc1,0,0,0,0,78,0
CCOC(=O)CSc1nc2c(c(=O)n(C)c(=O)n2C)n1CCCc1ccccc1,0,0,0,0,0,269
Nn1c(SCc2cn3ccsc3n2)nnc1-c1ccncc1,0,0,0,0,0,266
O=C(COc1ccccc1)N1CCN(c2ccc([N+](=O)[O-])c(N3CCCCC3)c2)CC1,0,0,0,0,54,0
CC(=O)Oc1ccc(N2C(=O)C3C4C=CC(C5CC45)C3C2=O)cc1[N+](=O)[O-] (stereo unspecified),0,0,0,0,0,0
O=C(COC(=O)c1cccnc1Cl)NCCC1=CCCCC1,0,0,0,0,0,0
COc1cc(C)ccc1OCCOCCOc1ccccc1[N+](=O)[O-],0,0,0,0,0,0
O=C(COC(=O)c1ccccc1)NCc1cccs1,0,0,0,0,0,0

# High-throughput results (PubChem BioAssay)
